Screening data (PubChem)
Compounds with a hit are over-represented: about 19% of the library has one in this group of screens.
Shiga toxin inh: blocks Shiga toxin action in Vero cells. inhibition, % at 38.7 µM. Vero cells, Shiga toxin protein synthesis inhibition reporter. 290,000 compounds, 9.2% hits; in the data active = inhibition mostly above about 28%, no sharp cut-off; inactive = mostly below about 43%; note: 0% is about no effect
SARS PLP yeast: blocks SARS-CoV papain-like protease in a yeast assay; S. cerevisiae expressing SARS-CoV PLpro, growth rescue; Potency, µM (doses to about 32.9 µM), without a hit: at the top dose activity, positive = growth rescue, most hits filed as activators; 330,000 compounds, 0.19% hits; calls by dose curve; note: potency is the fitted concentration of half-maximal effect; 0% is about no effect; nearly all actives have a fitted effect of over 55% in size
Pf growth 48h: inhibits P. falciparum growth in the first generation, 48 h. P. falciparum luciferase growth in erythrocytes, 48 h. Potency, µM (series often up to 28.7 µM), for the others: top-dose activity change, negative = inhibition, most hits filed as inhibitors. 310,000 compounds, 5.9% hits; note: potency is the fitted concentration of half-maximal effect; % is set by controls: 0 for no effect and ±100 for the full control effect
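Erythrocytes infected with P. falciparum carrying an integrated firefly luciferase reporter (2% hematocrit, 0.1% parasitemia final) were exposed to compounds in RPMI 1640 with 0.5% Albumax at 37 C, 5% CO2. Growth inhibition was scored as reduced luminescence.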
AMA1 RON2 block: AMA1-RON2 (P. falciparum) interaction inhibition. AlphaScreen AMA1-biotinylated RON2 peptide binding. Potency, µM (series often up to 58.2 µM), without a hit: at the highest dose activity change, negative = inhibition, most hits filed as inhibitors. 360,000 compounds, 0.2% hits;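 note: potency is the fitted concentration of half-maximal effect; 0% = vehicle wells and -100% = peptide control; nearly all actives have a fitted effect of over 45% in size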
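AMA1 (3D7) with his tag at 25 nM final met compounds first, then biotinylated RON2 peptide at 25 nM; detection used donor plus acceptor beads, 10 µg/mL apiece, read by AlphaScreen after 30 min at room temperature.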
CHX counter: counter-screen for Shiga toxin inhibitors: cycloheximide protein synthesis inhibition. cell reporter, cycloheximide protein synthesis inhibition counterscreen. max response, %. 300,000 compounds, 12% hits; in the data active = max response mostly above about 13%, no sharp cut-off; inactive = mostly below about 14%; note: read at 38.3 µM for the half of the compounds with a filed dose; 0% is about no effect
Pf growth 96h: inhibits malaria parasite growth, 96 h | AID 504834 | 320,000 compounds, 6.9% hits | P. falciparum luciferase reporter growth, 96 h | Potency, µM (titrated, usually from 28.7 µM), without a hit: at the top dose activity change, negative = inhibition, hits mostly inhibitors; note: potency is the fitted concentration of half-maximal effect; % is set by controls: 0 for no effect and ±100 for the full control effect
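Infected RBCs, 2% Hct / 0.05% parasitemia final; luciferase-reporter P. falciparum; cpd 96 h, 37 C, 5% CO2; luciferase detection reagent; luminescence.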
The depositor's hits bear a star; ? = inconclusive; · = not tested or not shown. Unless noted, calls come from the whole dose curve; as a rule, active = well fitted curve in the direction sought with a large enough effect; inconclusive = small, poorly fitted or top-dose-only effect, or another doubt; inactive = no such curve, though single readings can be large; an effect the other way counts as inactive or inconclusive.

SMILES	Shiga toxin inh	SARS PLP yeast	Pf growth 48h	AMA1 RON2 block	CHX counter	Pf growth 96h
Cn1c(SCC(=O)OC2CCCCC2)nnc1-c1ccco1	16	19%	-8%	1%	16*	?
O=[N+]([O-])c1ccccc1/C=C/C=N/N1CCCCC1	63*	0%	288%	10µM*	66*	160%
Cc1ccsc1CNC(=O)C1(C)CCN1C(=O)C(C)C (centres undefined)	·	·	·	0%	·	·
CN1CCc2nc3ccc(Cl)cc3c(-c3ccccc3Cl)c2C1	-10	-14%	?	-10%	-1	?
CC1CCCCC1NC(=O)c1ccc(S(=O)(=O)NCc2ccco2)cc1 (centres undefined)	62*	-4%	?	0%	40*	?
COc1ccccc1Nc1ccc(N)cc1	-7	0%	?	-16%	-3	?
Cc1nn(C)c(C)c1NC(=O)COc1ccc(Cl)cc1	·	-1%	-1%	1%	·	2%
CCCCNC(=S)N(C)/N=C/c1sc(N2CCCCC2)nc1-c1cccs1	4	-17%	10µM*	·	-2	12µM*
O=C(Nc1ccccc1Cl)c1ccccc1	148*	0%	52%	12%	30*	66%
COc1ccc(C(=O)N2CCCC(Nc3ccc(C)c(C)c3)C2)cc1F (centres undefined)	47	-5%	-3%	-15%	30*	?
COc1ccc2oc(=N)c(C(=O)Nc3ccccc3Cl)cc2c1	49*	3%	45%	-1%	39*	79%
Cn1c(=O)c2c(nc(CN3CCC(C(N)=O)CC3)n2Cc2c(Cl)cccc2Cl)n(C)c1=O	-5	-1%	12µM*	5%	4	·
c1ccc(-c2ncc3c(ccc4ccccc43)n2)cc1	74*	-21%	291%	-5%	58*	1%
CCn1cc(CNC(=O)c2ccc(Cl)c([N+](=O)[O-])c2)c(C)n1	28	?	-26%	3%	-2	15µM*
COC(=O)C1(C(=O)OC)C[C@H](/C=C/c2ccccc2)N(Cc2ccccc2OC)[C@@H]1c1ccc(F)cc1	·	·	·	-12%	·	·
COc1ccccc1NS(=O)(=O)c1cccc(C(=O)NCc2ccco2)c1	-16	-2%	12%	-8%	1	5%
COc1ccccc1C1CC(c2ccccc2)=NN1C(=O)c1ccccc1 (centres undefined)	-5	-5%	0.37µM*	0%	-8	1%
Cc1cc(C)nc(NS(=O)(=O)c2ccc(NC(=O)c3ccc4c(c3)OCO4)cc2)n1	-12	7%	1%	-6%	5	?
N#Cc1ccc(C(=O)CSc2n[nH]c(=O)n2-c2cccnc2)cc1	22	1%	9%	11%	3	44%
COc1cccc(CC(=O)OCC(=O)NC(Cc2ccccc2)C(C)=O)c1 (centres undefined)	·	-2%	?	-14%	·	17%
CN(C)c1cccc(-c2nnc(SCCCC#N)o2)c1	91*	-9%	250%	4%	49*	?
COCc1cn(CC(C)n2c(=O)c3ccccc3n2Cc2cc(C(C)C)no2)nn1 (centres undefined)	·	·	·	-14%	·	·
CCO[C@@H]1OC(C(=O)N2CCCCCCC2)=C[C@H](c2csc3ccccc23)[C@H]1CCCO	-21	0%	8.3µM*	-8%	-2	?
CCC(C)[C@H](N)C(=O)NC[C@H]1CC[C@H](C(=O)N[C@@H](Cc2ccccc2)C(=O)O)CC1 (some centres undefined)	5	1%	7%	0%	-1	15%
COCC(C)n1c(SCC(=O)Nc2sccc2C(N)=O)nc2ccccc2c1=O (centres undefined)	·	1%	9.3µM*	-12%	·	?
COc1cc(C(=O)N/N=C/c2ccc3c(c2)c2ccccc2n3C)ccc1O	9	0%	4.7µM*	9%	11	9.3µM*
Cc1ccc(C(=O)Nc2ccc3c(c2)C(=O)NC3=O)cc1	11	-4%	30%	4%	14*	63%
O=C(NC1CCCN(Cc2ccccc2F)C1)c1cccs1 (centres undefined)	-9	5%	-7%	-12%	-1	7%
C=CCOc1ccc(C2c3c(oc4ccccc4c3=O)C(=O)N2CCCN2CCOCC2)cc1 (centres undefined)	26	-3%	?	6%	-2	?
Clc1ccc2c(N/N=C/c3cccc(Br)c3)ccnc2c1	43	-31%	0.59µM*	-1%	11	0.33µM*
